Data on four molecules can be found in PubChem BioAssay.

A short description of experiment [1]: blockers of polyQ-driven CASP3 activation – cell-based (AID 1583). As to conditions: polyglutamine-induced caspase-3 activation, cell assay; stronger effect = higher value;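 tested at 10 µM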.
Experiment [2] can be described thus: yeast 75Q aggregation reduction – 75Q-TubU reporter (AID 1593). The note with it: Yeast 75Q polyglutamine aggregation reporter.
Experiment [3] can be described thus: restoration of touch response, mutant HTT neurons – whole organism, C. elegans mechanosensory neurons, N-terminal huntingtin (AID 1599). The note with it: C. elegans polyQ-huntingtin mechanosensory neurons, stronger effect = higher value.
A short description of experiment [4]: blockers of cytochrome c efflux from mitochondria – biochemical, purified mitochondria (AID 1603).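 Further: mouse liver mitochondria challenged with calcium chloride; signal normalized to the plate average as 100%.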 The note with it: stronger effect = lower value.
A short description of experiment [5]: polyglutamine aggregate formation blockers (AID 1604). As to conditions: polyglutamine-induced protein aggregation inhibition assay; stronger effect = higher value; tested at 2.5 µM.
Experiment [6] can be described thus: glutamate transport activators, MN-1 cells, MN-1 cell line (AID 1612).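 Further: tested at 1 µM final; 0% = mean of DMSO vehicle wells on each plate; positive means more glutamate uptake than control and negative means less.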 The note with it: MN-1 motor neuron cells, stronger effect = higher value.
The nature of experiment [7]: 75Q-TubH aggregate inhibition, S. cerevisiae, yeast (AID 1616). The note with it: S. cerevisiae 75Q-TubH polyglutamine aggregation suppression; stronger effect = higher value.
A short description of experiment [8]: signal quenchers or enhancers, Cy5 substrate/SSB – biochemical, NIH Clinical Collection, E. coli SSB, artefact control for HCV NS3 helicase inhibitor project (AID 743268). The note with it: Cy5-oligo bound E. coli SSB, fluorescence interference.
Experiment [9] deals with Hepatitis C virus NS3 helicase. In words: blockers of NS3h binding to DNA – biochemical, fluorescence polarization, NIH Clinical Collection, primary screen (AID 743270). As to conditions: NS3 helicase binding to Cy5-dT15 DNA, stronger effect = higher value, concentration not given here. On the technique in general: Polarisation of emitted light reports the rotation of a fluorescent probe.

Experiment [10] concerns the target Single-stranded DNA-binding protein (Escherichia coli (strain K12)) (UniProt P0AGE0). In words: SSB-ssDNA binding inhibitors – biochemical, fluorescence polarization, NIH Clinical Collection, counter-screen for HCV NS3 helicase inhibitor project (AID 743271; in the data active means inhibition above about 28%). As to conditions: E. coli SSB-DNA binding, stronger effect = higher value, concentration not given here.
Experiment [11] is described as follows: compounds distorting NS3 helicase fluorescence signal – biochemical, NIH Clinical Collection, artefact control for HCV NS3 helicase inhibitor project (AID 743272).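 Further: HCV NS3 helicase with a Cy5 labelled single stranded DNA probe.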 As to conditions: fluorescence interference counterscreen, HCV NS3 helicase assay; stronger effect = lower value. (The purpose of a counterscreen is to sort out artefacts and off-target activity.)
Experiment [12] in a line: modulation of C. elegans fzo-1 (AID 1259413).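 Further: fzo-1 mutant C. elegans worms in liquid wells.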 The note with it: C. elegans fzo-1 modulator screen, mean read-out; stronger effect = higher value.
The target in experiment [13] is Mitogen-activated protein kinase 7 (Homo sapiens) (UniProt Q13164). In words: Gal4-ERK5 driven luciferase induction – cell-based, HTS, primary screen (AID 1508626;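 active means luciferase signal above three times the same-plate solvent-only control wells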;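 further: luciferase driven by Gal4-ERK5 fusion binding five Gal4 sites before minimal TATA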). As to conditions: HeLa Gal4-ERK5 transactivation, 18 h, at 5 µM, stronger effect = higher value.
Experiment [14] can be described thus: galactose survival enhancers in mitochondrial complex I cybrids – cell-based, galactose medium, ATP luminescence, primary screen (AID 1645843;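 active means z-score of at least 1.8 in each of two replicates, scored against plate mean and spread of sample wells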;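 further: positive z means more ATP and so rescue of galactose-driven cybrid death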). As to conditions: complex I mutant cybrid cells, 72 h, stronger effect = higher value.
The next experiment relates to R275C/beta1. In words: BK channel mutant inhibitors and activators – cell-based, U2OS BacMam, thallium flux, beta subunits, selectivity assay, profiling panel (AID 1259406;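 active means thallium flux through the channel raised or lowered by more than 3 SD from vehicle-only wells, actives on both sides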;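 further: initial slope of Thallos dye fluorescence rise after thallium is added; log ratio against the mean of 0.3% DMSO vehicle wells on the same plate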). As to conditions: U2OS BacMam BK variants, at 30 µM.
Another experiment deals with R275C/beta2Delta. Described as above. As to conditions: U2OS BacMam BK variants, at 30 µM.
The test system of the next experiment is R275C/beta4. Described as above. The note with it: U2OS BacMam BK variants, at 30 µM.
The test system of another experiment is R275C/Slo1WT/beta2. The description is as above. The note with it: U2OS BacMam BK variants, at 30 µM.
The nature of experiment [15]: compounds altering viability of human ES cells (AID 493140).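 Further: cells exposed to compounds for four days before counting.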 As to conditions: human embryonic stem cell survival screen; stronger effect = higher value.

“And” between values parts separate entries of the source, which are not always exact repeats. Equal values may be shown once. For part of these data: Potency and affinity values are given separately. Some structures have more than one record in an assay (separate samples or runs), and their calls can disagree. The source made the active and inactive calls. Unless noted, how the calls were made is not given here.

Chain of Mitogen-activated protein kinase 7 (Homo sapiens) (Q13164 whole entry, looked up, the tested form may be a part): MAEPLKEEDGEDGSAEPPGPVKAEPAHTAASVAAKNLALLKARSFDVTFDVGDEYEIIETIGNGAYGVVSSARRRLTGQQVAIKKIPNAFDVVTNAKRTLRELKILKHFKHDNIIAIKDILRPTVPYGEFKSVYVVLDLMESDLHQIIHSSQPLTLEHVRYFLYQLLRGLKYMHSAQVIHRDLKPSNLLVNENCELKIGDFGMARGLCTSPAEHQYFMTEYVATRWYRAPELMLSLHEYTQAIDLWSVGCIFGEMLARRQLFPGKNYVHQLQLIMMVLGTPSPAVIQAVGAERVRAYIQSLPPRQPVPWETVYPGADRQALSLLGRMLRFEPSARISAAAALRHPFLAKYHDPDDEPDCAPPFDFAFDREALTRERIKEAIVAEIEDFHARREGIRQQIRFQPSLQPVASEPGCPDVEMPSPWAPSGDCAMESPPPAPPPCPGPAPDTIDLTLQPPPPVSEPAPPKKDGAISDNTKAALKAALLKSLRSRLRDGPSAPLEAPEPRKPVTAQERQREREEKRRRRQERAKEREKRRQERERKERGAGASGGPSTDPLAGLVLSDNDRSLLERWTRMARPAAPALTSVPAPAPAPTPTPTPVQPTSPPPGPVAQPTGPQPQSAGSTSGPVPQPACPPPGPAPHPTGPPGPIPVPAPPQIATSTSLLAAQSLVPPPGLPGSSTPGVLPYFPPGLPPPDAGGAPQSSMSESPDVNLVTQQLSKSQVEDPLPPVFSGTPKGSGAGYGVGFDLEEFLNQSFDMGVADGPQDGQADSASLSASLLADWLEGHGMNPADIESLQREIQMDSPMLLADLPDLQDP

As to `Cc1ccc(-c2cc(C(F)(F)F)nn2-c2ccc(S(N)(=O)=O)cc2)cc1`, the inhibition (commonly the change of the read-out against control, counted positive when it falls) in experiment [1] was 23.5%; in [9] it was -14.1% (inactive); in [10], -0.48% (inactive). In addition, the score in [2] is -0.03. In experiment [3], this molecule showed a rescue above control of 17.2. Moreover, the cytochrome c release ratio in experiment [4] came to 4.42. This molecule showed an inhibition of aggregation in experiment [5] of 77%. Also, in experiment [6], the glutamate uptake change is -10.9%. For the same molecule, in experiment [7], the aggregation suppression score was 0.638. Also, the fluorescence ratio was 1.06 (inactive) in experiment [8] and 1.02 (inactive) in experiment [11]. Besides, the mean signal in experiment [12] is 242 (inactive). The luciferase signal in [13] is 28 AU (inactive). For the same molecule, in experiment [14], the z-score is 2.48 (active) and 1.33 (inactive) and 1.65 (inactive). Besides, the log fold change Tl+ flux in the experiment on R275C/beta1 is 0.012 (inactive); in the experiment with R275C/beta2Delta, -0.0274 (inactive); in the experiment on R275C/beta4, -0.00588 (inactive); in the experiment on R275C/Slo1WT/beta2, -0.0385 (inactive).

Take `NS(=O)(=O)c1cc2c(cc1Cl)NC=NS2(=O)=O`: the inhibition was -50.5% in experiment [1], -5% (inactive) in experiment [9] and -1.24% (inactive) in [10]. The same molecule returned a score in experiment [2] of 1.24. Also, the rescue above control in experiment [3] worked out at 7.98. In addition, the cytochrome c release ratio in experiment [4] was determined as 0.96. This molecule gave an inhibition of aggregation in [5] of 80.6%. The glutamate uptake change in [6] worked out at 4.54%. Further, the aggregation suppression score in [7] was determined as 1.42. In experiment [15], the survival is 13.6 (inactive). Further, the fluorescence ratio is 0.95 (inactive) in experiment [8] and 0.94 (inactive) in experiment [11]. In addition, in experiment [12], the mean signal is 245 (inactive). Besides, in [13], the luciferase signal is 52 AU (inactive). In addition, the z-score in experiment [14] is 0.185 (inactive) and 0.555 (inactive). In addition, the log fold change Tl+ flux in the experiment with R275C/beta1 is 0.0235 (inactive); in the experiment on R275C/beta2Delta it was 0.0235 (inactive); with R275C/beta4, 0.0288 (inactive); in the experiment on R275C/Slo1WT/beta2, 0.0443 (inactive).

Consider `CC(C)(C)NCC(O)COc1cccc2c1C[C@H](O)[C@H](O)C2` (stereo not given in full), for which the inhibition in experiment [1] was 27.5%; in [9], -1.36% (inactive); in experiment [10], 0.29% (inactive). The same molecule returned a score in [2] of 1.45. Further, the rescue above control in [3] is -2.31. In addition, the cytochrome c release ratio in [4] worked out at 0.46. The same molecule came in with an inhibition of aggregation in [5] of 78.2%. The glutamate uptake change in experiment [6] is -4.44%. In [7], this molecule gave an aggregation suppression score of 1.12. Moreover, in experiment [15], the survival was 5.83 (inactive). Moreover, the values for the fluorescence ratio in [8] and in [11] were 0.99 (inactive) and 0.9 (inactive), respectively. In addition, the mean signal in experiment [12] is 269 (inactive). The luciferase signal in experiment [13] was 100 AU (inactive). Further, the z-score in experiment [14] is 0.01 (inactive). For the same molecule, the log fold change Tl+ flux is -0.0239 (inactive) in the experiment with R275C/beta1, 0.0276 (inactive) with R275C/beta2Delta, -0.0328 (inactive) in the experiment on R275C/beta4 and 0.00485 (inactive) with R275C/Slo1WT/beta2.

Regarding `OCCN1CCN(CCCN2c3ccccc3Sc3ccc(C(F)(F)F)cc32)CC1`, the inhibition was -7.66% in experiment [1], -6.33% (inactive) in [9] and 5.91% (inactive) in experiment [10]. The same molecule yielded a score in experiment [2] of 1.32. The same molecule returned a rescue above control in [3] of 0. In addition, in experiment [4], the cytochrome c release ratio amounted to 2.24. In experiment [5], this molecule registered an inhibition of aggregation of 51.3%. Also, the glutamate uptake change in experiment [6] is -9.51%. For the same molecule, the aggregation suppression score in experiment [7] amounted to 1.51. Further, the survival in experiment [15] is 5.33 (inactive). Besides, the figures for the fluorescence ratio in [8] and in [11] were 0.8 (active) and 0.82 (inactive), respectively. In addition, in experiment [12], the mean signal was 243 (inactive). Moreover, the luciferase signal in experiment [13] is 28 AU (inactive). Besides, in experiment [14], the z-score was -1.04 (inactive) and -1.87 (inactive) and -0.735 (inactive). In addition, the log fold change Tl+ flux is 0.409 (active) in the experiment with R275C/beta1, 0.0662 (inactive) with R275C/beta2Delta, 0.23 (active) in the experiment with R275C/beta4 and -0.0356 (inactive) in the experiment with R275C/Slo1WT/beta2.
